# PubChem BioAssay AID588855 (National Center for Advancing Translational Sciences (NCATS), 2011)
# Out of some 410,000 compounds screened, about 5,000 (1.2%) were called active. Not shown: some 13% with an inconclusive outcome. The call rests on the fitted dose curve; in most records, active means well fitted inhibition curve with a large enough effect; inconclusive means small, poorly fitted or top-dose-only effect; inactive means no such curve, though single readings can be large or run the other way. The entries come from a sample that favours actives as a whole. A call without a number means that no potency is given here.
# Assay: qHTS for Inhibitors of TGF-b; further: nearly all actives have a fitted effect of over 65% in size
# Settings: HepG2 CAGA-GFP TGF-b/SMAD3 reporter, GFP fluorescence, 18 h, TGF-beta stimulated, 500 pg/mL final; series mostly up to 46.1 µM
# Summary of the method: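 Using HEPG2 CAGA-GFP reporter cells at 1000 cells/well, we pinned test compounds, stimulated with recombinant TGF-beta (500 pg/mL final) and measured total well GFP after 18 h.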
# Potency means the concentration at half of the fitted maximal effect.
row,SMILES,Potency
1,CCCCCCCCn1c2c(c(=N)c3c1CCC3)CCCC2,8.91 µM (active)
2,O=C(Cn1c(NCCO)nc2ccccc21)c1ccc(Cl)cc1Cl,inactive
3,COc1ccc(C(=O)Nc2nonc2-c2ccc(OC)c(OC)c2)cc1Cl,inactive
4,Cc1ccc(C(=O)Nc2ccc(C(=O)O)cc2)cc1S(=O)(=O)Nc1ccccc1,inactive
5,Cc1nnc(N2CCCC(C(=O)NCCN(C)C)C2)c2nn(-c3ccccc3)c(C)c12 (stereo unspecified),inactive
6,OCCNc1nc(Nc2ccc(Cl)c(Cl)c2)nc2ccccc12,11.2 µM (active)
7,COc1ccccc1N1CCN(c2ncnc3onc(-c4ccc(F)cc4)c23)CC1,inactive
8,Cc1cccc(C)c1NC(=O)CN1CCN(c2ccc(F)cc2)CC1,inactive
9,CCCN(CCC)CCNC(=O)Cn1cnc2sc(C)c(S(=O)(=O)N3CCC(C)CC3)c2c1=O,inactive
10,COc1ccc(/C=C/c2ccccn2)cc1OC,inactive
11,O=C(c1ccc(S(=O)(=O)N2CCCC2)cc1)N1CCN(c2ccccc2F)CC1,inactive
12,O=C(NC(c1ccc(Cl)cc1)c1cnccn1)C1CCN(Cc2ccc(Cl)cc2)CC1 (stereo unspecified),inactive
13,COc1cccc(CNC(=O)c2cc(=O)[nH]c3ccc(S(=O)(=O)N4CCCCC4)cc23)c1,inactive
14,Cc1ccc(Cl)cc1NC(=O)CSc1nccn1C,inactive
15,COc1ccc(-c2csc(NC3OC(=O)c4ccccc43)n2)cc1 (stereo unspecified),10 µM (active)
16,Cc1ccc(C(=O)N/C(=C\c2cccs2)C(=O)NCCc2ccccn2)cc1C,inactive
17,CCCn1c(=N)c(C(=O)NCc2ccccc2)cc2c(=O)n3cccc(C)c3nc21,inactive
18,CN(CC(=O)Nc1cccc(C(F)(F)F)c1)S(=O)(=O)c1cccs1,inactive
19,Cc1ccc(-c2nnc3ccc(SCC(N)=O)nn23)cc1,inactive
20,CS(=O)c1ccc(/C=C2\C=Cc3ccccc32)cc1 (stereo unspecified),inactive
21,COc1ccccc1NC(=O)c1cc(S(=O)(=O)NCCc2ccccc2)ccc1F,inactive

row,SMILES,Potency
1,Cc1ccccc1CSc1nc2c([nH]c3ccccc32)c(=O)n1C,inactive
2,O=C1/C(=C/c2cccs2)SC(=S)N1C1CCS(=O)(=O)C1 (stereo unspecified),15.8 µM (active)
3,O=c1[nH]c(CCl)nc2cc(-c3ccc(Cl)cc3)sc12,5.01 µM (active)
4,O=C(Nc1ccc(Br)cc1)c1ccc(Br)c(S(=O)(=O)NCc2ccccc2)c1,12.6 µM (active)
5,Cc1ccc(N2CC(C(=O)Nc3ccc(N(C)C)cc3)CC2=O)cc1Cl (stereo unspecified),inactive
6,Cc1cc(C)cc(NC(=S)NCCc2c[nH]c3ccccc23)c1,inactive
7,COc1ccc(CN2CCCC(N3CCc4ccccc4C3)C2)c(O)c1 (stereo unspecified),inactive
8,COc1cccc(-c2cccc(NC(=O)C3CCN(C4CCC4)CC3)c2)c1,inactive
9,CCOC(=O)c1[nH]c2ccccc2c1N=C(C)N(CC)CC,inactive
10,CN(C)c1ccc(/C=C2\C=Cc3ccccc32)cc1Br,inactive
11,CCOC(=O)c1cc2c(=O)n3ccccc3nc2n(CCCOC)c1=NC(=O)C(C)(C)Oc1ccc(Cl)cc1,inactive
12,Cc1ccc(-c2cc(-c3coc4ccccc4c3=O)c3c(n2)-c2cc(Cl)ccc2OC3)cc1,inactive
13,COc1cc(OC)c(NC(=O)c2c3c(nn2C)-c2ccccc2SC3)cc1Cl,inactive
14,O=C(Nc1ccccc1C(F)(F)F)c1nc(S(=O)(=O)Cc2ccccc2F)ncc1Cl,3.16 µM (active)
15,O=C(/C(=C/c1cccc(Cl)c1)c1nc2ccccc2[nH]1)c1ccccc1,3.16 µM (active)
16,Fc1ccc(-c2ccc(NCCN3CCOCC3)nn2)cc1,inactive
17,CCNS(=O)(=O)c1ccc(NC(=O)CSc2nc(-c3ccco3)cc(C(F)(F)F)n2)cc1,inactive
18,CC(C)Oc1cc(F)ccc1-c1cc(C(=O)Nc2ccc(F)cc2)[nH]n1,inactive
19,O=C(O)C1=C/C(=C/C=[N+]2c3cc(O)c(O[C@H]4OC(CO)[C@@H](O)[C@@H](O)[C@@H]4O)cc3C[C@@H]2C(=O)[O-])C[C@H](C(=O)O)N1 (stereo partly specified),inactive
20,C[C@@H]1C(c2ccc(F)cc2)=NN(c2ccc(Br)cc2)[C@H]1C(=O)N1CCOC1=O,14.1 µM (active)
21,Nc1c(Cl)cc(-c2csc(N3CCCC3c3nc4cc(Cl)c(Cl)cc4n3CCOCCO)n2)cc1Cl (stereo unspecified),inactive

row,SMILES,Potency
1,Cc1ccc(S(=O)(=O)c2nc(-c3cccs3)oc2NCc2cccnc2)cc1,inactive
2,COC(=O)c1cc(C(=O)N(Cc2ccccc2)c2ccccn2)cc([N+](=O)[O-])c1,inactive
3,CCN(CC)C(=O)C1=C(C)N(Cc2ccc(F)cc2)C(=O)C(CC(=O)NCc2cccc3ccccc23)C1 (stereo unspecified),inactive
4,O=C(NCCCO)C(=O)Nc1c2c(nn1-c1ccc(F)cc1)CSC2,inactive
5,COC(=O)c1ccc2nc(-c3ccc(Cl)cc3)c(Cc3cccc(F)c3)n2c1,inactive
6,COC(=O)c1ccc2nc(C3CCCCC3)c(Cc3cccc(F)c3)n2c1,inactive
7,CCc1ccc(C2C(C(=O)Nc3ccccc3)=C(C)Nc3c(C(=O)Nc4ccc(C)cc4)cnn32)cc1 (stereo unspecified),inactive
8,O=C(NCCc1ccc(Cl)cc1)c1ccc2nc(CCc3ccccc3)oc2c1,inactive
9,O=C(Cn1nc(Cc2cccnc2)c2ccccc2c1=O)NCC1CCCO1 (stereo unspecified),inactive
10,COc1cccc(Nc2nc3ccccc3c3nncn23)c1,inactive
11,CCc1ccc(C(CNc2nc(C(F)(F)F)nc3ccccc23)N(C)C)cc1 (stereo unspecified),11.2 µM (active)
12,NC(=O)Nc1ccc(/C=C/c2ccnc3ccccc23)cc1,inactive
13,CC(C)C(=O)NC(NC(=S)NC1CCS(=O)(=O)C1)C(Cl)(Cl)Cl (stereo unspecified),inactive
14,CCc1ccc(NC(=O)CSc2nc3c([nH]c4ccccc43)c(=O)n2-c2cccc(OC)c2)cc1,inactive
15,Cc1ccc2c(c1)N(C(=O)Nc1ccc(Br)cc1F)CCO2,inactive
16,CC(=O)c1ccc(NC(=O)Nc2ccc([N+](=O)[O-])cc2C)cc1,inactive
17,Cc1ccc(NC(=O)c2cc3cc(C)ccc3n2C)cc1,inactive
18,CN(C)c1ccc(C=Nc2ccc(/C=C/c3ccnc4ccccc34)cc2)cc1,inactive
19,Cc1cccc(C(=O)Nc2nnc(S(=O)(=O)N3CCCCCC3)s2)c1,inactive
